Here are results for 37 molecules from PubChem BioAssay AID504710 (Sanford-Burnham Center for Chemical Genomics, 2011).

Each structure is given as a SMILES string. A number with no mark means an inactive call. Active and inactive are the calls of the source.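 Rule for the calls: active = inhibition reaching about 16% in any single replicate (limit read from the data); inactive = the rest.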

As usually defined, the inhibition is the drop in the measured response relative to a control, in per cent.

For the test, the target named is Hexokinase HKDC1 (Homo sapiens) (UniProt Q2TB90). The test is described as follows: HKDC1 hexokinase inhibitors, confirmation, biochemical, single concentration (AID 504710). Conditions: recombinant HKDC1, G6PDH/diaphorase/resazurin fluorescence; at 20 µM; active compounds read high. On the technique in general: Resazurin is reduced to fluorescent resorufin, in cell work by metabolically active cells.
Hexokinase HKDC1 (Homo sapiens), sequence (Q2TB90 whole entry, looked up): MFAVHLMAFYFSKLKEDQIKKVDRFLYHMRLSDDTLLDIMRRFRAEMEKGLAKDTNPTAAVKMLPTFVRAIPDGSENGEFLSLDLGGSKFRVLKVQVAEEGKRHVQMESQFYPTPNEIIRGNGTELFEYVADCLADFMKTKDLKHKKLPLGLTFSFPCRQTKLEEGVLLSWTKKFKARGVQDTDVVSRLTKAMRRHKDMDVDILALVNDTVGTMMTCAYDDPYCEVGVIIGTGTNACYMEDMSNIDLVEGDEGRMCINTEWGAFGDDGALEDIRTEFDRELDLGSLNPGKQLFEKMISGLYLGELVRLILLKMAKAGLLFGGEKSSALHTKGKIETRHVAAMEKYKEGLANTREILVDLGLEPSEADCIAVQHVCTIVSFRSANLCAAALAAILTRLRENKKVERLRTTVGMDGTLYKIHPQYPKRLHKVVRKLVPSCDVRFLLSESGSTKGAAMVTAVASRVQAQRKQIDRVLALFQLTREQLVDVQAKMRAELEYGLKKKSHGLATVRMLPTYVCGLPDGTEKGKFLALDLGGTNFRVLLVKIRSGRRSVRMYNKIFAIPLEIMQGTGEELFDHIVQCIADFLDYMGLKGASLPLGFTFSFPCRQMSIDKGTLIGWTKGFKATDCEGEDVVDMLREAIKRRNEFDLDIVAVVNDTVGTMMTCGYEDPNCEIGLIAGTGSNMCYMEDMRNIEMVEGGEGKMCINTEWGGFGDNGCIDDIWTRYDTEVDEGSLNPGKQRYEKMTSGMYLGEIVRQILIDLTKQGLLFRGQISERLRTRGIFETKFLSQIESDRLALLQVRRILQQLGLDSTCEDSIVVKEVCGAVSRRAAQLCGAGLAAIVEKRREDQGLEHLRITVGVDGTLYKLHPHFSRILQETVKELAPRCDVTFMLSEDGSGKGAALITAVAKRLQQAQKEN
As to `Cc1cc(C)c(S(=O)(=O)Nc2cc(SCC(=O)O)c(O)c3ccccc23)cc1C`, the inhibition is 41.5% (active).
In the case of `O=C(CSc1cccc2cccnc12)N/N=C/c1cccnc1` it was -46.6%; in that of `O=C(O)c1ccc2ncsc2c1`, 48.1% (active).
`O=C1C(Cl)=C(NC(=O)c2ccccc2)C(=O)C(Cl)=C1NC(=O)c1ccccc1`: the inhibition is 41.4% (active).
Then `Cc1ccc(SC2=C(N(C)C)C(=O)c3ccccc3C2=O)cc1`, with 59.9% (active); and `COc1cc(C2c3c([nH]c(=O)[nH]c3=O)Nc3ccc4ccccc4c32)cc(OC)c1OC` (configuration not stated), with 43.5% (active); and `Cc1nc([N+](=O)[O-])c(Br)n1CC(=O)c1ccc2ccccc2c1`, with 40.1% (active).
In the case of `Cc1cc(C2=NNC(=Nc3ccc(S(=O)(=O)N4CCOCC4)cc3)SC2)c(C)n1CC1CCCO1` (configuration not stated) it was -55.8%; in that of `O=C(CSc1n[nH]c(-c2cccnc2)n1)Nc1ccc([N+](=O)[O-])cc1Br`, 56.4% (active).
In the case of `COc1cc2c(cc1OC)-c1cc(NCc3ccccn3)nc(=O)n1CC2` it was 54% (active); in that of `O=C1C(C2=C(O)c3ccccc3C2=O)=Nc2ccccc21`, -162%.
For the molecule `NC(=O)C1CCN(C2=C(Cl)C(=O)c3ccccc3C2=O)CC1`, the inhibition was 73% (active).
In the case of `COC(=O)c1ccccc1NC1=C/C(=N\S(=O)(=O)c2cccs2)c2ccccc2C1=O` it was 62.6% (active); in that of `COc1cc(OC)cc(C(=O)NC(=S)NNC(=O)c2cnccn2)c1`, -40%; in that of `CCCCC[C@H](O)/C=C/[C@@H]1[C@@H](C/C=C\CCCC(=O)OC)[C@@H](O)C[C@H]1O`, 61% (active).
In the case of `O=C(O)c1cc(N2N=C(C(F)(F)F)/C(=C/C=C/c3ccco3)C2=O)ccc1Cl` it was 57.5% (active).
On to `C=CCn1c(SCC(=O)Nc2sc3c(c2C#N)CCC(C)C3)nc2cc(C(=O)O)ccc2c1=O` (configuration not stated), for which the inhibition is 32.7% (active).
Then `Cc1ccc2oc(=O)c3cnn(CC(=O)N4CCc5ccccc5C4)c3c2c1`, with -50.8%.
For `COC1(NS(=O)(=O)c2ccc(Br)cc2)C(C)=CC(=O)C=C1C`, the inhibition is 26.3% (active).
Then `Fc1ccc(N=C2NN=C(c3cc(F)ccc3F)CS2)cc1`, with -132%; and `Nc1nc(-c2cccc(Br)c2)cs1`, with -40.6%; and `COC(=O)c1c(NC(C)=O)sc(Cc2ccccc2)c1C`, with -37.8%.
In the case of `O=C(Nc1ccc(N2CCCC2)cc1)c1cccc(-c2cc3ccccc3oc2=O)c1` it was -24.8%.
As for `CC(=O)Oc1cccc2c1C(=O)C1CC=CC(OC(C)=O)C1C2=O` (configuration not stated), the inhibition was -65.8%.
Then `O=C(NC1=C(NC2CCS(=O)(=O)C2)C(=O)c2ccccc2C1=O)c1ccccc1` (configuration not stated), with 68.9% (active).
In the case of `CCOc1ccc2c(c1)C(NC(C)=O)C(=O)N2CCN1CCOCC1` (configuration not stated) it was 60.9% (active).
With `Cc1cc(C)n2nc(SCc3nnc(SCc4ccccc4C)s3)nc2n1`, the inhibition was 69.2% (active).
In the case of `CC(NNC(=S)N1CCN(c2ccccn2)CC1)c1nccc2ccccc12` (configuration not stated) it was -74.7%; in that of `Cn1c2ccccc2c(=O)c2c(=O)n(-c3ccc(F)cc3)c(-c3cccs3)nc21`, 66% (active); in that of `O=C1C=CC(=O)c2c(O)c(CO)c(CO)c(O)c21`, 39.3% (active).
In the case of `CCOC(=O)c1ccc(NC(=O)CSc2n[nH]c(-c3ccncc3)n2)cc1` it was 50.3% (active).
Then `Cc1cc(C(F)F)n2ncc(C(=O)NCCc3ccc(Cl)cc3)c2n1`, with 36.2% (active).
With `COc1cc(SC#N)ccc1N=Cc1c(C)[nH]n(-c2ccc(Cl)cc2)c1=O`, the inhibition is -38.2%.
Then `O=C(O)[C@@H](c1ccccc1)N1Cc2ccccc2C1=O`, with 43.8% (active); and `Cc1ccc(C)c(-n2nnnc2Sc2nnnn2-c2ccccc2)c1`, with 38.7% (active); and `COC(=O)Cn1c2ccc(F)cc2c2nc(C)sc21`, with -90.4%.
Then `Fc1ccccc1N=C1NN=C(c2ccccc2)CS1`, with -53.4%.
